Screens (PubChem)
HT1080 IDH1KD tx = qHTS for induction of synthetic lethality in tumor cells producing 2HG: qHTS for the HT-1080-IDH1KD cell line | HT-1080 IDH1 knockdown viability, ATP luminescence, 48 h | Potency, µM (top dose mostly 46.1 µM), for inactives: at the top dose activity, negative = toxicity, actives largely listed as cytotoxic | hit rate 2% among 360,000 | AID 686971, 2013;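 further: potency means the concentration at half of the fitted maximal effect; 0% = DMSO wells and -100% = cell-free medium wells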
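CellTiter-Glo luminescence after 48 h compound exposure at 37 degrees C of IDH1-knockdown HT-1080 cells in 5% FBS RPMI. %Activity scaled between DMSO wells and cell-free media wells, with curves fitted and assigned curve classes.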
TDP1 cell noCPT = qHTS for Inhibitors of human tyrosyl-DNA phosphodiesterase 1 (TDP1): qHTS in cells in absence of CPT; Potency, µM (series often up to 46.2 µM), for inactives: top-dose activity change, negative = growth inhibition, hits mostly inhibitors; hit rate 15% among 420,000; DT40 Tdp1-/- hTDP1 cells, no CPT, ATP luminescence, 48 h; further: potency means the concentration at half of the fitted maximal effect; nearly all actives have a fitted effect of over 55% in size
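Readout: luminescence from CellTiter-Glo after 30 min in the dark at RT. Cells: DT40 Tdp1-/- with stable hTDP1, 400/well. Exposure: compounds alone, ≥48 hr, 37 °C.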
TDP1 cell CPT = qHTS for Inhibitors of human tyrosyl-DNA phosphodiesterase 1 (TDP1): qHTS in cells in presence of CPT | hit rate 12% among 420,000 | Potency, µM (highest dose often 46.2 µM), inactives show top-dose activity change, negative = growth inhibition, most hits filed as inhibitors | chicken DT40 Tdp1-/-;hTDP1 cells + 20 nM CPT, ATP luminescence, 48 h; further: potency means the concentration at half of the fitted maximal effect; nearly all actives have a fitted effect of over 55% in size
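Chicken DT40 Tdp1-/- cells stably complemented with human TDP1 were seeded at 400 cells/well in medium containing 20 nM camptothecin, exposed to pin-transferred compounds, and grown at 37 °C for at least 48 hr. Viability was read as ATP luminescence.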
HT1080NT lethal = qHTS for induction of synthetic lethality in tumor cells producing 2HG: qHTS for the HT-1080-NT fibrosarcoma cell line; Potency, µM (doses to about 46.1 µM), for inactives: at the highest dose activity, negative = less viability, usual class: cytotoxic; hit rate 1.6% among 360,000; AID 686970, 2013; HT-1080-NT fibrosarcoma viability, CellTiter-Glo ATP luminescence, 48 h;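 further: NT is the 2HG producing partner of a matched IDH1 knockdown line; potency means the concentration at half of the fitted maximal effect; 0% = DMSO-treated cells and -100% = media-only wells without cells; nearly all actives have a fitted effect of over 55% in size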
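Compounds were tested in concentration-response format on HT-1080-NT cells for 48 hours at 37 degrees C. Cell viability came from CellTiter-Glo luminescence; curves were classified by r2, response magnitude and activity.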
IL-1B inflam inh = qHTS for Inhibitors of Inflammasome Signaling: IL-1-beta AlphaLISA Primary Screen | hit rate 4.7% among 360,000 | activity change, % at 57.5 µM | THP-1 LPS/ATP IL-1B secretion, AlphaLISA, 16 h; hits give low values; in the data active means activity change below about -50%; inconclusive means mostly about -30% to -49%
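THP-1 cells pretreated 1 hr with compounds (up to 57.5 uM final), then stimulated with LPS (250 ng/mL final) plus ATP (1.25 mM final); secreted IL-1B measured by AlphaLISA after 16 hr, decreased signal indicating inhibition.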
* marks the source's active call; other numbers are inactive results; ? = inconclusive; nt = not tested or not shown; [ ] = remark or other dose. Compounds with a hit are over-represented: about 19% of the library has one in this group of screens. Unless noted, the call rests on the fitted dose curve; in most records, active means well fitted curve in the direction sought with a large enough effect; inconclusive means small, poorly fitted or top-dose-only effect, or another doubt; inactive means no such curve, though single readings can be large; an effect the other way counts as inactive or inconclusive. Unless noted, on the % scale 0 is the no-effect control and ±100 the full control effect.

SMILES	HT1080 IDH1KD tx	TDP1 cell noCPT	TDP1 cell CPT	HT1080NT lethal	IL-1B inflam inh
Cc1ccc(-c2cnc(C(O)c3c(C)cccc3C)[nH]2)cc1 (configuration not stated)	-20.7%	-25.6%	-24.6%	-3.3%	5.3
CNC(=S)N/N=C/c1cn(Cc2c(F)cccc2Cl)c2ccccc12	-27.1%	11.6µM*	?	-15.0%	38.3
Cc1ccc2[nH]c(=O)c(CN(c3cccc(C)c3C)S(=O)(=O)c3ccccc3)cc2c1	?	5.8µM*	16.4µM*	22.4%	4.7
Cc1ccc(C(OCC(O)CNC(C)c2ccccc2)c2ccccc2)cc1 (configuration not stated)	18.4µM*	11.6µM*	7.31µM*	14.6µM*	-106.6*
CCC(C)NC(=O)c1nc2c(nnn2Cc2ccccc2Cl)c(=O)[nH]1 (configuration not stated)	0.8%	?	-6.7%	-13.0%	15.3
c1ccc(Nc2cc(-c3ccccc3)nc3ncnn23)cc1	?	?	-21.0%	-0.1%	?
COc1ccc(NC(=O)CSc2nc(C3CC3)nc3ccccc23)c(OC)c1	-21.9%	23.1µM*	-20.2%	-1.3%	-59.2*
CC(C)[C@@H]1C(=O)N(S(C)(=O)=O)[C@H]2CCN(C(=O)/C=C\CN3CCCCC3)[C@@H]12	nt	?	33.5µM*	nt	nt
CCn1cc(CN(C)C(=O)/C=C/c2ccc([N+](=O)[O-])cc2)c(C)n1	-2.1%	14.6µM*	?	1.0%	-0.1
Cc1ccc(S(=O)(=O)c2cc3cc(C(=O)Nc4ccc(C)cc4C)ccc3oc2=O)cc1	nt	-6.2%	?	nt	nt
COc1ccc(OC)c(/C=N/NC(=O)c2[nH]nc3c2CCc2ccccc2-3)c1	-8.2%	-19.9%	-26.4%	-9.8%	-7.7
CCN(C[C@H]1N[C@@](CC)(C(=O)OC)[C@H]2C(=O)N(Cc3ccccc3)C(=O)[C@@H]12)C(=O)Nc1ccc(C(F)(F)F)cc1	5.4%	6.51µM*	-8.8%	2.3%	-108.1*
CNC(=O)c1[nH]nc2c1CCc1cc(OC)ccc1-2	-1.6%	?	?	21.1%	?
CC(C)(C)OC(=O)N1CCC(NC(=O)c2[nH]cnc2C(=O)Nc2ccon2)CC1	-8.3%	?	?	-5.9%	16.7
Cc1cc(NC(=O)C(C)Oc2ccc(C(C)(C)C)cc2)no1 (configuration not stated)	-2.0%	-6.7%	-10.0%	2.7%	25.5
O=C(CN1C(=O)S/C(=C\c2ccc(C(=O)O)cc2)C1=O)Nc1ccccc1	-6.6%	-1.0%	-2.2%	-3.3%	-3.9
CCCCNC(=S)N1CCN(c2ccccc2Cl)CC1	5.2%	-25.5%	-4.5%	13.0%	-57.9*
Cc1cc(C)c(S(=O)(=O)CCC(C)C)c(=O)[nH]1	7.8%	6.9%	9.6%	2.3%	19.7
CCOc1ccc(C2C(C(=O)Nc3ccccc3)=C(C)Nc3nc(SCc4cccc(OC)c4)nn32)cc1 (configuration not stated)	nt	0.7%	-7.3%	nt	nt
CCOc1ccccc1C1CC(=O)NC2=C1C(=O)CCC2 (configuration not stated)	23.1µM*	16.4µM*	?	?	22.8
COc1cc(Cl)c(C)cc1NC(=O)CSc1cc(Cl)ccc1Cl	-6.8%	23.1µM*	?	-5.8%	24.2
CCC(C)NS(=O)(=O)c1ccc(OC)c(Cl)c1Cl (configuration not stated)	0.1%	-2.1%	2.5%	-3.4%	-10.7
CCOc1ccc(N(CC(=O)N/N=C/c2ccc(OC(C)C)cc2)S(C)(=O)=O)cc1	16.8%	-22.3%	11.5%	-3.5%	-15.2
CCc1cccc(C)c1NC(=O)COC(=O)c1cc([N+](=O)[O-])ccc1N1CCOCC1	2.7%	-11.4%	-22.4%	0.1%	-3.4
CC[C@@H](NCCCn1ccc(NC(=O)OCc2ccccc2)nc1=O)c1ccccc1	-20.9%	16.4µM*	?	-4.2%	-27.0
SMILES	HT1080 IDH1KD tx	TDP1 cell noCPT	TDP1 cell CPT	HT1080NT lethal	IL-1B inflam inh
Cc1cc(C(=O)COC(=O)c2ccccc2O)c(C)n1Cc1cccs1	?	14.6µM*	?	-3.5%	?
CCCCN(CC)S(=O)(=O)c1ccc(C(=O)Nc2nnc(COC)o2)cc1	?	?	?	?	10.0
C=CCn1c(SCC(=O)NCCOC)nnc1-c1cc2c(s1)CCC(CC)C2 (configuration not stated)	1.3%	18.4µM*	?	-0.6%	-18.7
CCOC(=O)CC(=O)CSc1nccc(-c2cccnc2)n1	9.3%	?	-18.2%	2.1%	-2.2
CSc1ccc(C(=O)C2CCCN(C(=O)c3cccnc3SC)C2)cc1 (configuration not stated)	-3.5%	16.4µM*	?	5.5%	52.6
CC(=O)[C@@]1(O)C(C)CC2C3C=C(C)C4=Cc5c(cnn5-c5ccccc5)C[C@]4(C)C3C(O)C[C@@]21C (some centres not stated)	20.6µM*	5.17µM*	4.61µM*	4.61µM*	-90.6*
O=C(c1ccc(C#CC2(O)CCCCC2)cc1)N1CCN(Cc2ccccc2)CC1	-9.7%[9.24 µM]	?	?	-19.1%	-10.8
CC1CN(C(=O)COC(=O)c2cc(=O)[nH]c3ccccc23)CC(C)O1 (configuration not stated)	14.9%	3.1%	1.9%	1.8%	1.9
C1=Nc2ccccc2/C1=C/c1ccccc1	nt	12.6µM*	4.47µM*	nt	nt
Cc1cc([N+](=O)[O-])ccc1NC(=S)NC(=O)C(c1ccccc1)c1ccccc1	?	16.4µM*	?	?	-1.6
CCC(C(=O)Nc1cccnc1)c1ccccc1 (configuration not stated)	7.5%	-10.1%	-5.0%	0.7%	9.2
C#Cc1cccc(Nc2nc(NC(C)C)nc3ccsc23)c1	20.6µM*	20.6µM*	?	?	-24.1
Fc1ccc(NC(=S)NCCc2ccc(Cl)cc2)cc1	-3.4%	23.1µM*	?	-7.0%	0.0
Cc1ccc(CNC(=O)C2CCN(S(=O)(=O)N3CCC(C)CC3)CC2)cc1	-3.3%	?	-18.2%	-2.5%	-1.0
